We go through 40 compounds from PubChem BioAssay (EPA / NIEHS).

Calls of active or inactive are those of the source. Rule for the calls: active = hit-call score of the fitted dose curve at least 0.9, where 1 is the maximum; inactive = score below 0.9.

Sequence of Cytochrome P450 3A4 (Homo sapiens) (P08684 whole entry, looked up): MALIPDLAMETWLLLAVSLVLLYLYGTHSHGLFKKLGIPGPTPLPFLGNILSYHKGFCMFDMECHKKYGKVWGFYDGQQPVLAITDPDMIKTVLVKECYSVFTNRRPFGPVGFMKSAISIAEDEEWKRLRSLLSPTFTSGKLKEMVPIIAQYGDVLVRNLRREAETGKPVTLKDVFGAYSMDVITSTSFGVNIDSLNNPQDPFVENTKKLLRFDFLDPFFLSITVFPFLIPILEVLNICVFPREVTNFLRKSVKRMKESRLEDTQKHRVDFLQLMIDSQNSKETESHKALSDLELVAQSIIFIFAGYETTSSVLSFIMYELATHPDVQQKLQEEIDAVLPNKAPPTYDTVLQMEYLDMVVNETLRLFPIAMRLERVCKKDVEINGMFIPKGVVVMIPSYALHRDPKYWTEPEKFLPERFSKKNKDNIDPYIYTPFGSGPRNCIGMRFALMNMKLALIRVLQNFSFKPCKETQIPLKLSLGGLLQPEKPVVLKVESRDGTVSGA

Read-out in the assay: Cytochrome P450 3A4 (Homo sapiens) (UniProt P08684)
The experiment in a line: LTEA_HepaRG_CYP3A4: Life Technologies and Expression Analysis (LTEA) Assay for CYP3A4 using HepaRG (AID 2283487). To be noted: mRNA level, 48 h; actives raise or lower the signal. Here is the method:
LTEA_HepaRG is a cell based, multiplexed-readout assay that uses HepaRG, a human liver cell line, with measurements taken at 48 hours after chemical dosing on a 96-well plate.LTEA_HepaRG_CYP3A4 is one of 102 assay component(s) measured in the LTEA HepaRG cell culture assay. It is a marker of NR mediated metabolism.Data from the assay component LTEA_HepaRG_CYP3A4 was analyzed into 1 endpoint. This assay endpoint, LTEA_HepaRG_CYP3A4, was analyzed with bidirectional fitting relative to DMSO as the negative control and baseline of activity. Using a type of inducible reporter, measures of mRNA induction for gain or loss-of-signal activity can be used to understand regulation of transcription factor activity. To generalize the intended target to other relatable targets, this assay endpoint is annotated to the cyp intended target family, where the subfamily is xenobiotic metabolism.
A total of 1060 chemcials from the ToxCast library were tested in eight-point concentration-response experiments. Cell culture and cytotoxicity assays were conducted at Thermo Fisher Scientific's Custom Services facility (Madison, WI). A single lot of human HepaRG cells (Thermo Fisher Scientific, Frederick, MD) was used for the cell culture experiments. 96-well format collagen type I coated plates of human HepaRG cells were prepared using established methods. Briefly, cryopreserved HepaRG cells were thawed, plated at a density of approximately 100,000 cells/well in HepaRG Thaw, Plate, and General Purpose media (HPRG770, Thermo Fisher Scientific), and incubated for 48 hours. 0.5% DMSO was selected as vehicle control to balance the requisite need of DMSO in HepaRG cultures to maintain differentiation (for example, baseline metabolism, proportions of hepatocytes vs. cholangiocytes), while enabling further hepatic receptor pathway activation (for example, PXR and CAR) in response to chemical exposure. 48 hours after plating, the culture medium was replaced with HepaRG Serum-Free Incudtion Media. Cells were exposed to each test chemical in duplicate and maintained in CO2 incubators for another 48 hours. Chemical plates were thawed to room temperature and 200x concentrations of treatment groups were prepared. 8-point conentration-reponse curves were made with the highest exposure at 100 uM, followed by half-log dilutions, all in 0.5% DMSO. Each test plate contained variouse controls, induction positive controls (1mM phenobarbital), cytotoxicity positive controls ([…] aflatoxin B1), vehicle controls (0.5% DMSO), and total lysis controls (0.5% DMSO). Cell morphology images were taken using an Essen IncuCyte FLR automated microscope, with six 96-well plates imaged in about 24 minutes. Images were captured and exported and JPEG files. Spent culture media was transfered to black-well plates for the LDH assay, and remaining media was sorted at -80 C for later use. Cells were treated with RLT buffer and frozen until shipped for gene expression analysis. Total RNA was isolated from the cell suspension in 75 uL of Buffer RLT (Qiagen, Germantown, MD 20874) by Quintiles/Expression Analysis (Durham, NC) using a custom isolation procedure. Total RNA from each plate well was transferred to a preamplification plate. Fluidigm's 96.96 Dynamic ArrayTM (Fluidigm, Amsterdam, the Netherlands) technology was used for gene expression analyses by quantitative reverse transcription polymerase chain reaction (qRT-PCR, performed by Quintiles/Expression Analysis, Durham, NC)89. Standard TaqManTM Assays (Applied Biosystems/ThermoFisher Scientific, Foster City, CA) were used to assess the expression of 93 genes selected based on their selectivity and sensitivity to important hepatic receptors known to be modulated by environmental chemicals; importance in human hepatocyte functionality; and hepatotoxicity. […]
As to `OCCNCCO`, the compound was called inactive.

With `O=S(=O)(O)c1ccc(N=Nc2c(O)ccc3cc(S(=O)(=O)O)ccc23)cc1`, the call was inactive.

Take `OC(Cn1cncn1)(Cn1cncn1)c1ccc(F)cc1F`: the result was inactive.

Take `O=C(NO)C1(NS(=O)(=O)c2ccc(Oc3ccc(F)cc3)cc2)CCOCC1`: the AC50 is 4.48 µM (active).

For the compound `CC(C)CC(C)O` (stereo not given), the outcome was inactive.

For the compound `CCCCCCCCN(C)C`, the compound was classed as inactive.

Consider `CCCOc1ccc(S(=O)(=O)N2CCN(CC)CC2)cc1-c1nc2c(CC)n(Cc3ccccn3)nc2c(=O)[nH]1`, for which the AC50 is 2.11 µM (active).

On to `C=CCc1cc(S(=O)(=O)c2ccc(O)c(CC=C)c2)ccc1O`, for which the AC50 is 80.4 µM (active).

Consider `COc1cc(C(C)C)c2c(c1)S(=O)(=O)N(COc1cc(=O)n3cccc(OCCN4CCCCC4)c3n1)C2=O`, for which the AC50 is 20.8 µM (active).

Consider `CC1(C)C(=O)N(Cl)C(=O)N1Cl`, for which the result was inactive.

Consider `COCc1nnc(-c2ccc[n+]([O-])c2)n1-c1c(Cl)c(Cl)cc2[nH]c(=O)c(=O)[nH]c12`, for which the result was inactive.

As to `CCCCCCCCCCCCCCCCOS(=O)(=O)O`, the compound was called inactive.

Turning to `CC(C)CCCCCCOC(=O)C1CCCCC1C(=O)OCCCCCCC(C)C` (stereo not given), the outcome was inactive.

`CCCCCOC(C)=O`: the call was inactive.

Consider `O=S1(=O)CCCO1`, for which the compound was called inactive.

On to `NC(N)=O`, for which the compound was classed as inactive.

For `c1ccc2c(c1)-c1cccc3c1c-2cc1ccccc13`, the AC50 is 7.02 µM (active).

On to `OC[C@H]1O[C@@](CO)(O[C@H]2O[C@H](CO)[C@@H](O)[C@H](O)[C@H]2O)[C@@H](O)[C@@H]1O`, for which the call was inactive.

For `c1ccc2cc3ccccc3cc2c1`, the compound was called inactive.

Take `Cc1nc(-c2ccccn2)ncc1C(=O)Nn1cc(C)c2cc(F)ccc21`: the AC50 was 1.57 µM (active).

For the compound `O=c1[nH]cnc2c1ncn2[C@H]1CC[C@@H](CO)O1`, the compound was classed as inactive.

In the case of `COS(C)(=O)=O`, the call was inactive.

With `C=CN1CCCC1=O`, the compound was classed as inactive.

Take `CCCCCCCCCC`: the outcome was inactive.

`O=C(O)c1cccc(C[C@@H]2COc3ccc(OCc4nc5cc(F)ccc5s4)cc3[C@@H]2O)c1`: the AC50 is 78.2 µM (active).

As for `CCCC(CCC)C(=O)O`, the result was inactive.

Consider `O=C(O)c1cccc(C(=O)O)c1`, for which the compound was classed as inactive.

As for `C[C@]12C=CC(=O)C=C1CC[C@H]1[C@@H]3C[C@@H](O)[C@](O)(C(=O)CO)[C@@]3(C)C[C@H](O)[C@@]12F`, the call was inactive.

On to `C[C@@H](Oc1ccc(CNC(=O)c2cccnc2Oc2ccc3c(c2)OCO3)c(F)c1)C(=O)O`, for which the compound was called inactive.

With `CCc1cccc(CC)c1N`, the outcome was inactive.

Regarding `CCCc1ccccc1`, the compound was called inactive.

As to `CCCCCCOC(=O)CC(CC(=O)OCCCCCC)(OC(=O)CCC)C(=O)OCCCCCC`, the AC50 was 17.7 µM (active).

For `Cc1ncc([C@@H](CCCCCCc2ccc3c(n2)NCCC3)CC(=O)O)cn1`, the AC50 is 31 µM (active).

As to `CCn1nc(C)c2c1C(=O)NCC(c1ccc(O)cc1)=N2`, the AC50 is 29.9 µM (active).

As to `NNC(=O)c1ccncc1`, the compound was classed as inactive.

For `Nc1ccn([C@@H]2O[C@H](CO)[C@@H](O)[C@@H]2O)c(=O)n1`, the call was inactive.

Take `OCC(CO)(CO)CO`: the outcome was inactive.

As for `Cc1nccn1-c1ccc(Sc2cccc(C3(C(N)=O)CCOCC3)c2)cc1`, the AC50 was 13.4 µM (active).

In the case of `OCCOCCOCCO`, the call was inactive.

Consider `O=C(O)c1ccc2c(c1)nc(C(=O)NC1CCN(C3CC3)CC1)n2Cc1cc(-c2ccc(Cl)s2)on1`, for which the outcome was inactive.

For orientation: AC50 means the concentration at which the activity in the assay is half-maximal.
